Only a selection was taken, and hits are over-represented in it overall.
FECH block: human FECH heme synthesis enzyme inhibition | calls only at 10 µM (by protocol) | 20,000 compounds, 3.3% hits | purified FECH, Ni-mesoporphyrin absorbance 550 nm | P22830;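 active means enzyme reaction rate more than 3 SD below the solvent-only control wells on the same plate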;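 further: lower slope than DMSO wells means FECH inhibition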
Target sequence (P22830 whole entry, looked up): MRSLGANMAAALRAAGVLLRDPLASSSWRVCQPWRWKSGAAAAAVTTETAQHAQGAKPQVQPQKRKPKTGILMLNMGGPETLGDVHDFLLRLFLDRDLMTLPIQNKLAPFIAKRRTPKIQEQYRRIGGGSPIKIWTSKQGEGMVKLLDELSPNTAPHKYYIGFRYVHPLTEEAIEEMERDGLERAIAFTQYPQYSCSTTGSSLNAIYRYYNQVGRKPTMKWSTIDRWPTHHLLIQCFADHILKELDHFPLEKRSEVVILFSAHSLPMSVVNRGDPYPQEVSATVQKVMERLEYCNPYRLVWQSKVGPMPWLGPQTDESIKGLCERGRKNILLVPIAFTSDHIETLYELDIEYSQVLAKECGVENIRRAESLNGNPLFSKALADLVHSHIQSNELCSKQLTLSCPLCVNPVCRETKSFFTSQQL
* marks the source's active call; other numbers are inactive results.

Screening Cc1cccc(C)c1NC(=O)CSCc1nc(-c2ccccc2)no1 returned FECH block inactive.
CC(C)Cc1ccc(S(=O)(=O)NCc2nc3cccnc3n2C)cc1 was read as FECH block inactive.
For O=C(CSc1cc(N2CCCCC2)ncn1)Nc1ccc2c(c1)OCCO2 the results were FECH block inactive.
For COc1ccc(C2C=C(c3ccccc3)Nc3nc(NC(=O)CCCC(=O)O)nn32)cc1 (stereo not given) the results were FECH block inactive.
Screening O=C(CN1c2ccc(Br)cc2-c2ccccc2S1(=O)=O)Nc1ccc(F)cc1F returned FECH block inactive.
Screening O=C(Cc1cccc(F)c1)NCCn1c(C(F)(F)F)nc2cccnc21 returned FECH block inactive.
Screening COC(=O)c1cc2n(n1)CCN(C(=O)C(C)N1C[C@@H](C)O[C@@H](C)C1)C2 (stereo not given in full) returned FECH block inactive.
For O=C(CCC(=O)N1CCN(CC2CCCO2)CC1)NC1CCCC1 (stereo not given) the results were FECH block active.
Screening CNC(=O)c1ccc(Cn2c(=O)c3cc(OC)c(OC)cc3n(CC(=O)Nc3ccccc3)c2=O)cc1 returned FECH block inactive.
Screening Cc1ccc(CN2c3ccccc3-c3nc(SCC(=O)Nc4ccc(C)c(Cl)c4)ncc3S2(=O)=O)cc1 returned FECH block inactive.
`COc1ccc(OC)c(CNC(=O)CN2C(=O)c3cccnc3Sc3ccccc32)c1` gave FECH block active.
`COc1ccccc1N1CCN(Cc2cc(=O)n3[nH]c(-c4ccc(C(C)(C)C)cc4)nc3n2)CC1` gave FECH block inactive.
COC(=O)c1cc2n(n1)CCN(c1ccnc(SC)n1)C2 was read as FECH block inactive.
CCc1nnc(CN(CC)C(=O)CCN2CCCCO2)o1 was read as FECH block inactive.
Screening CN(C)S(=O)(=O)NCc1nc2cccnc2n1C1CCCC1 returned FECH block inactive.
CCn1nc(CC(C)C)cc1C(=O)N1CCC2(CC1)CC(C(=O)O)N(C)C2 (stereo not given) was read as FECH block inactive.
`COc1ccc(S(=O)(=O)NCc2nc3cccnc3n2C2CCCC2)cc1` gave FECH block inactive.
`Cc1ccc(Nc2nc(NCc3ccccc3)nc3c2cnn3-c2ccccc2)cc1C` gave FECH block inactive.
For CC(C)(C)NS(=O)(=O)c1cc(C(=O)N2CCCCC2)cs1 the results were FECH block active.
`CC(C)CC(=O)Nc1nc2n(n1)C(c1ccc(Cl)cc1)C=C(c1ccc(Cl)cc1)N2` (stereo not given) gave FECH block active.
`CCc1c(C)nc2ncnn2c1Sc1ccccc1NC(=O)Cc1ccc(OC)cc1` gave FECH block active.
`CC(C)(C)c1ccc(-c2nc3nc(CNc4ccc(Cl)cc4)cc(=O)n3[nH]2)cc1` gave FECH block inactive.
`COc1ccc(CNc2nc3nc(CN4CCCC4)cc(=O)n3[nH]2)cc1` gave FECH block active.
`COc1ccc(-c2noc(CSCC(=O)Nc3cccc(C(C)=O)c3)n2)cc1OC` gave FECH block inactive.
CCCc1c(C)nc2ncnn2c1Sc1ccc(NC(=O)c2cc(OC)cc(OC)c2)cc1 was read as FECH block active.
`Cc1cc2nc(CSc3nnc4c(n3)[nH]c3ccccc34)cc(=O)n2o1` gave FECH block active.
Screening O=C1CN(Cc2ccc(F)cc2Cl)S(=O)(=O)c2ccccc2N1Cc1ccccc1F returned FECH block inactive.
For COc1ccc(C(=O)N2CCNCC2C(=O)N2CCCC2)c(OC)c1OC (stereo not given) the results were FECH block inactive.
O=C(NC1CCCC1)c1nc[nH]c1C(=O)NC1CC1 was read as FECH block inactive.
`CC(C)Cc1cc(CNC(=O)C2CCCN2S(C)(=O)=O)no1` (stereo not given) gave FECH block inactive.
CCn1c(=O)n(CCOc2ccc(F)cc2)c(=O)c2cnc(-c3ccc(Cl)cc3)nc21 was read as FECH block active.
`COCCCNS(=O)(=O)c1ccc(N2C(=O)CCS2(=O)=O)cc1` gave FECH block inactive.
Screening COc1ccc(NC(=O)C2=CCN(Cc3cccc(C)c3)CC2)cc1OC returned FECH block inactive.
For CC(c1nc(CC2CCN(C)CC2)no1)N1CCN(C)CC1 (stereo not given) the results were FECH block inactive.
`O=C(C(=O)N1CCCC(c2[nH]ncc2Cc2ccccc2)C1)c1cccnc1` (stereo not given) gave FECH block inactive.
For COc1cc(NC2CCN(Cc3ccccc3)C2)ncn1 (stereo not given) the results were FECH block inactive.
CCCc1nc2nc(C)[nH]n2c(=O)c1N was read as FECH block inactive.
For Cc1ccc(S(=O)(=O)NCc2nc3cccnc3n2CC(C)C)cc1Cl the results were FECH block inactive.
`CCc1c(C)nc2ncnn2c1Sc1ccc(NC(=O)Nc2cc(OC)c(OC)c(OC)c2)cc1` gave FECH block active.
O=C(Nc1ncns1)c1cccc(CN2CC[C@H](O)C2)c1 was read as FECH block inactive.

Assay outcomes: PubChem BioAssay, Corson Lab, School of Medicine, Indiana University
